The full ranking holds about 33,000 sequences; the median of “E-score (-0.5 to 0.5)” is about -0.054, and the highest 2% start at about 0.35. Shown is part of a subset that was picked to be rich in the highest values.

The experiment has as its target T1, Stb5 (UniProt P38699).
T1 sequence: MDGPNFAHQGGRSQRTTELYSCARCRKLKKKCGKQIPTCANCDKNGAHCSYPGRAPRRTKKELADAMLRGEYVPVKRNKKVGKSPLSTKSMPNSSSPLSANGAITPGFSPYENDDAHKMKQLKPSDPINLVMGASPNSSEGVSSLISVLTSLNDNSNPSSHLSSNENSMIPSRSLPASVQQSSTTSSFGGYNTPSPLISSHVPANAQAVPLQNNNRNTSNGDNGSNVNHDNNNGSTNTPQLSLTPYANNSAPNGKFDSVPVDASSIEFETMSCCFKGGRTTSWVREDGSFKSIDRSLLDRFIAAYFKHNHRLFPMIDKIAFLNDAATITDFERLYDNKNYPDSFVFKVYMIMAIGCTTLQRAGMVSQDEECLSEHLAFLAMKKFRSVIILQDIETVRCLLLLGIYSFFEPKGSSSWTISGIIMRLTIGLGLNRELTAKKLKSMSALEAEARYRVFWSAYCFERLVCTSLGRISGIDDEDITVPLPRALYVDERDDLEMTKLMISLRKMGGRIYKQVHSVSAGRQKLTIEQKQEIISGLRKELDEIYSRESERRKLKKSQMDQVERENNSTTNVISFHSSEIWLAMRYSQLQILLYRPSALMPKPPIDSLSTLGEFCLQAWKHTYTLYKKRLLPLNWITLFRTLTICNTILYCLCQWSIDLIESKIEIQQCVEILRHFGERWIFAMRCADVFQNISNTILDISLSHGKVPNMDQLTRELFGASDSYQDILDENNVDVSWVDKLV
As to the kind of experiment: PBM E-score (8-mer binding enrichment) (E-score (-0.5 to 0.5)); higher = stronger / more preferred TF binding. As to conditions: protein concentration: 200 nM; construct: GST-full length. In short, it runs like this:
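E-scores (a modified Wilcoxon-Mann-Whitney statistic) were assigned by the Universal PBM Analysis Suite to every ungapped eight-base word pooled with its reverse complement. The input came from universal all-10-mer Agilent arrays made double-stranded by primer extension and probed with GST-tagged yeast transcription factors at about 100-200 nM. Fluorescent anti-GST detected bound protein, and masliner normalised the scans.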
Consider ACGCCGTC, for which the “PBM E-score” value came out at 0.405. Regarding AATAGCAG, the “PBM E-score” value was -0.0777.

As for AGAAAAGG, the “PBM E-score” value was -0.103. Regarding CGCTTCCG, the “PBM E-score” value was 0.208. AGAGAAGC: the “PBM E-score” value was -0.27. As for GACCGGCC, the figure is 0.29. As for AAGTTCCG, the “PBM E-score” value is 0.373. Regarding GCACCGAA, the “PBM E-score” value is 0.358. As for ACTAGCCC, the “PBM E-score” value turned out to be 0.15. Regarding AAAATCAC, the “PBM E-score” value was -0.092. For CTGCTATA, the “PBM E-score” value is 0.0793. Take CGGACATC: the “PBM E-score” value is 0.256.

As to GATGGGTA, the “PBM E-score” value was -0.205.

Take AATCGGTC: the “PBM E-score” value came to 0.234. Take GGGTTATA: the “PBM E-score” value is 0.257.

In the case of ACGCTTAG, the “PBM E-score” value worked out at -0.072. Under CGGGGCTA stands 0.454; under ACCGTCCA, 0.242. ATCTTGGG: the “PBM E-score” value was -0.145. Turning to ATGGACTC, the “PBM E-score” value turned out to be -0.103. For the sequence ACGCGGTA, the “PBM E-score” value is 0.215. With ACGGACCG, the “PBM E-score” value is 0.297. With CGGACACG, the “PBM E-score” value was 0.232.

In the case of ACCGTCGA, the “PBM E-score” value is 0.286.

Turning to CCCAGTAG, the “PBM E-score” value is -0.128. Under GCACCGTA stands 0.248; under CGGTTCTA, 0.36; under AGGTGTTC, -0.101. As for TACATATA, the figure is 0.0481. As for CAGTTCGG, the “PBM E-score” value is 0.206. For ACCGCCTC, the “PBM E-score” value came out at 0.313. CACTTGCG: the “PBM E-score” value was -0.0879. Regarding TATGTGAA, the “PBM E-score” value turned out to be -0.344. For CACCGGTA, the “PBM E-score” value is 0.408. Take ACGGCAAA: the “PBM E-score” value is 0.235.

Turning to CGTGTTTA, the “PBM E-score” value was determined as 0.112. On to ACTACCGG, for which the “PBM E-score” value is 0.279. With AGACCGTC, the “PBM E-score” value was 0.252. AACCGGTC: the “PBM E-score” value was 0.272. For the sequence AACCGTCC, the “PBM E-score” value was -0.0366. In the case of CGCATTTC, the “PBM E-score” value was -0.0467. Consider AGGTCCAA, for which the “PBM E-score” value came to -0.167. Regarding GGGGTATA, the “PBM E-score” value is 0.26. Under CCCACCGG stands 0.303. Turning to CCGCCCCG, the “PBM E-score” value is 0.409. As to CCGCGCGA, the “PBM E-score” value was 0.168. Take ATCGATAA: the “PBM E-score” value was determined as -0.139. For the sequence CTATCACC, the “PBM E-score” value was 0.216. Take CCGGGTGA: the “PBM E-score” value was 0.179.

Consider CAGACCGA, for which the “PBM E-score” value is 0.174. Regarding GAATCCTC, the “PBM E-score” value came out at -0.239. On to CTCCGACC, for which the “PBM E-score” value amounted to 0.375.

For GGCAGCTA, the “PBM E-score” value turned out to be -0.0896.

On to CATTCCCG, for which the “PBM E-score” value was 0.203. In the case of ACCACCCA, the “PBM E-score” value was -0.217. As for TGGACCAA, the figure is -0.112; as for TACGGTGA, 0.16; as for GGTGTTTA, 0.425.

In the case of AACAGCGA, the “PBM E-score” value was 0.235. On to TACGGGCA, for which the “PBM E-score” value came to 0.143. As for CGTCGGTC, the figure is 0.325; as for GCGGTGAC, 0.358.

Consider CAAGTACA, for which the “PBM E-score” value was -0.12. Regarding CTCGGTGA, the “PBM E-score” value was 0.244. As for TATGCACA, the “PBM E-score” value is -0.16. Under AGCGAGTC stands -0.132; under ACAAAGAG, -0.148. As for TGGACACA, the figure is -0.0717; as for CTAAGCCC, 0.324. With CGGACCCA, the “PBM E-score” value came to 0.381. Take ACCAAGCA: the “PBM E-score” value stood at -0.0711. Take ATCACCGG: the “PBM E-score” value was 0.37. On to GGGGGTGA, for which the “PBM E-score” value stood at -0.123. As for AACCGCGA, the “PBM E-score” value was 0.272. With CAAACGCC, the “PBM E-score” value is 0.243. Under CCGCGGAG stands 0.298.

With GCCGCCCC, the “PBM E-score” value came out at 0.388. Regarding GTCGGAGA, the “PBM E-score” value came to 0.373. As for CACCGAAA, the figure is 0.305. On to CAGCCCGG, for which the “PBM E-score” value is 0.246. As to CTGTCCGC, the “PBM E-score” value was 0.129. As for CTTTGACA, the “PBM E-score” value is -0.135. Regarding CGCACTTC, the “PBM E-score” value was 0.0228.

ACATTAGC: the “PBM E-score” value was determined as -0.083. On to CGGTCTCA, for which the “PBM E-score” value is 0.376. Regarding GAACCTTC, the “PBM E-score” value was -0.201. As for CAATTATC, the “PBM E-score” value is 0.215.

Regarding CGGTGGTA, the “PBM E-score” value was determined as 0.441.

ACTCCGTA: the “PBM E-score” value came to 0.35.

The values are drawn from the supplement of paper PMC3334620.
